Data on 28 compounds can be found in PubChem BioAssay AID1224904 (Broad Institute, 2016).

SMILES strings stand for the structures. Among all 37,000 compounds or so, about 290 (0.78%) were called active. Roughly 10% stayed inconclusive and do not appear here.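 The calls were made as follows: active = mean inhibition of at least 10% in the main channel, exceeding the control channel by a set limit; inconclusive = inhibition of 10% or more but channel gap under a set limit; inactive = mean inhibition below 10%.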 For the sample, actives were picked, then their nearest neighbours and some compounds at random.

A short description of the assay: inhibitors of DUX4-driven ZSCAN4 reporter expression, primary screen, 293T cells, Gaussia and Italica luciferase (AID 1224904).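 As to activity change, negative = inhibition: 0% = median of neutral control wells and -100% = median of positive control wells.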 Conditions: 293T-iDUX4 ZSCAN4-Gaussia luciferase reporter, 24 h, stronger effect = lower value, concentration not given here; for Gaussia minus Italica difference: measured here: selective DUX4 reporter inhibition. Background: A reporter such as luciferase makes a cellular process visible.

Where [1] appears, read: measured here: Italica tet-on control reporter.

With `O=C(Nc1ccccc1F)N1C[C@H]2[C@@H](c3ccccc31)[C@H](CO)N2C(=O)c1ccccn1`, the activity change, negative = inhibition was -3.65% (inactive) and the Gaussia minus Italica difference was -0.784%. Under setting [1], the activity change, negative = inhibition amounted to -2.86%.

For the compound `COc1cccc(CNC(=O)[C@@H]2[C@@H](CO)[C@@H]3Cn4c(ccc(-c5ccncc5)c4=O)[C@H]2N3C(C)=O)c1`, the activity change, negative = inhibition is -3.74% (inactive) and the Gaussia minus Italica difference was determined as -0.373%. For the same compound, under setting [1], the activity change, negative = inhibition is -3.37%.

As for `O=C(CCN1CCCCC1)NCC[C@@H]1CC[C@H](NS(=O)(=O)c2cccc(Cl)c2)[C@H](CO)O1`, the activity change, negative = inhibition is 5.38% (inactive) and the Gaussia minus Italica difference was 12.6%. Moreover, the activity change, negative = inhibition under setting [1] is -7.23%.

On to `CO[C@@H]1CN(C)C(=O)c2cc(NS(=O)(=O)c3cn(C)cn3)ccc2OC[C@@H](C)N(CCC(F)(F)F)C[C@H]1C`, for which the activity change, negative = inhibition was 2.8% (inactive) and the Gaussia minus Italica difference was found to be 0.0206%. Besides, the activity change, negative = inhibition under setting [1] turned out to be 2.78%.

In the case of `COc1ccc2c3c([nH]c2c1)[C@@H](CO)N(C(=O)NC(C)C)CC31CN(C(=O)C2CCCC2)C1`, the activity change, negative = inhibition was 6.7% (inactive) and the Gaussia minus Italica difference is 6.4%. Also, the activity change, negative = inhibition under setting [1] was 0.3%.

For the compound `CCS(=O)(=O)N1Cc2cc(C(=O)N(C)C)nc(-c3cccc(-c4ccc(C#N)cc4)c3)c2[C@H]1CCO`, the activity change, negative = inhibition is 0.897% (inactive) and the Gaussia minus Italica difference is -1.75%. The activity change, negative = inhibition under setting [1] was 2.65%.

For `C[C@@H]1CN([C@@H](C)CO)C(=O)c2c(c3ccccc3n2C)-c2ccccc2CO[C@@H]1CN(C)Cc1cccc(C(=O)O)c1`, the activity change, negative = inhibition was 7.37% (inactive) and the Gaussia minus Italica difference was 2.36%. Further, the activity change, negative = inhibition under setting [1] is 5%.

Consider `C/C=C/c1ccc2c(c1)O[C@@H](CN(C)C(=O)c1ccccn1)[C@H](C)CN([C@@H](C)CO)S2(=O)=O`, for which the activity change, negative = inhibition is -2.65% (inactive) and the Gaussia minus Italica difference came out at -6.3%. The activity change, negative = inhibition under setting [1] is 3.66%.

Turning to `CCC(=O)N1C[C@@H](C)[C@H](OC)CN(C)C(=O)c2cc(NC(=O)c3cc(C)on3)ccc2OC[C@@H]1C`, the activity change, negative = inhibition was -1.43% (inactive) and the Gaussia minus Italica difference was -3.85%. Further, the activity change, negative = inhibition under setting [1] was 2.42%.

For `N#C[C@@H]1[C@@H](c2ccc(C#Cc3cccc(F)c3)cc2)[C@H](CO)N1C(=O)C1CCOCC1`, the activity change, negative = inhibition was 1.6% (inactive) and the Gaussia minus Italica difference is -0.348%. Moreover, the activity change, negative = inhibition under setting [1] came to 1.95%.

In the case of `O=C(CN1CCOCC1)N1CCCCN2[C@H](CO)[C@H](c3ccc(Br)cc3)[C@H]2C1`, the activity change, negative = inhibition is 9.07% (inactive) and the Gaussia minus Italica difference was 13.5%. Further, under setting [1], the activity change, negative = inhibition is -4.46%.

Consider `COc1ccccc1S(=O)(=O)N1CC[C@H]2[C@@H](CO)N(C)c3ccc(C#Cc4ccccc4)cc3[C@H]21`, for which the activity change, negative = inhibition is 8.89% (inactive) and the Gaussia minus Italica difference was -4.03%. Moreover, the activity change, negative = inhibition under setting [1] was 12.9%.

Turning to `COc1ccccc1NC(=O)N1[C@@H]2CNC[C@H]1C2c1ccc(-c2ccccc2C)cc1` (some centres not stated), the activity change, negative = inhibition is 17.2% (inactive) and the Gaussia minus Italica difference came out at 13.7%. The activity change, negative = inhibition under setting [1] came to 3.5%.

On to `O=C(C[C@H]1CC[C@@H]2[C@H](COC[C@H](O)CN2S(=O)(=O)c2ccccc2)O1)N1CCOCC1`, for which the activity change, negative = inhibition was 7.87% (inactive) and the Gaussia minus Italica difference was -0.196%. For the same compound, the activity change, negative = inhibition under setting [1] amounted to 8.06%.

Turning to `C/C=C/c1ccc([C@H]2[C@@H](CO)N(C(=O)CN(C)C)C23CN(C(=O)C2CCCC2)C3)cc1`, the activity change, negative = inhibition is -0.233% (inactive) and the Gaussia minus Italica difference is 6.47%. The activity change, negative = inhibition under setting [1] turned out to be -6.7%.

Regarding `COc1ccccc1C#Cc1ccc([C@H]2[C@@H](C#N)N(C(=O)C3CCCCC3)[C@@H]2CO)cc1`, the activity change, negative = inhibition is -1.13% (inactive) and the Gaussia minus Italica difference turned out to be -1.05%. In addition, under setting [1], the activity change, negative = inhibition is -0.0756%.

With `C[C@H](NC(=O)C[C@@H]1C=C[C@H](NC(=O)CN2CCOCC2)[C@H](CO)O1)c1ccccc1`, the activity change, negative = inhibition is 4.92% (inactive) and the Gaussia minus Italica difference was found to be 3.76%. Under setting [1], the activity change, negative = inhibition is 1.16%.

Turning to `CCS(=O)(=O)N1CCC2(CC1)CN[C@H](CO)c1c2c2ccc(OC)cc2n1C`, the activity change, negative = inhibition is 14.5% (inactive) and the Gaussia minus Italica difference is 3.59%. Moreover, under setting [1], the activity change, negative = inhibition came to 10.9%.

With `COc1ccc2c3c(n(C)c2c1)[C@@H](CO)N(C(=O)c1ccccn1)CC31CN(C)C1`, the activity change, negative = inhibition was 15.3% (inactive) and the Gaussia minus Italica difference was 8.66%. In addition, the activity change, negative = inhibition under setting [1] turned out to be 6.61%.

With `CCCNC(=O)N1CCC2(CC1)CN(C(=O)c1cccnc1)[C@@H](CO)c1[nH]c3cc(OC)ccc3c12`, the activity change, negative = inhibition was 8.76% (inactive) and the Gaussia minus Italica difference is 12.5%. Moreover, under setting [1], the activity change, negative = inhibition was found to be -3.75%.

Take `C[C@@H]1CN([C@@H](C)CO)C(=O)c2c(c3ccccc3n2C)-c2ccccc2CO[C@H]1CN(C)Cc1cccc(C(=O)O)c1`: the activity change, negative = inhibition was -0.025% (inactive) and the Gaussia minus Italica difference is 8.28%. Besides, under setting [1], the activity change, negative = inhibition came out at -8.31%.

In the case of `C[C@@H](O)C#Cc1ccc([C@@H]2[C@H]3CN(C(=O)c4ccc5c(c4)OCO5)CCCCN3[C@H]2CO)cc1`, the activity change, negative = inhibition was 1.93% (inactive) and the Gaussia minus Italica difference was determined as -8.36%. Further, the activity change, negative = inhibition under setting [1] is 10.3%.

For the compound `CN(C)C(=O)C[C@@H]1C[C@H]2c3cc(NC(=O)Nc4ccccc4F)ccc3O[C@H]2[C@@H](CO)O1`, the activity change, negative = inhibition is 1.79% (inactive) and the Gaussia minus Italica difference came to -2.83%. Also, under setting [1], the activity change, negative = inhibition is 4.62%.

In the case of `Cc1cc(C(=O)Nc2ccc3c(c2)C(=O)N(C)[C@H]2CC[C@H](CC(=O)NCC(F)(F)F)O[C@@H]2CO3)no1`, the activity change, negative = inhibition is -3.18% (inactive) and the Gaussia minus Italica difference came to -4.67%. Moreover, the activity change, negative = inhibition under setting [1] worked out at 1.49%.

Consider `CCS(=O)(=O)N1[C@H](CO)[C@@H](c2ccc(C#CC(C)C)cc2)[C@@H]1C#N`, for which the activity change, negative = inhibition was -1.24% (inactive) and the Gaussia minus Italica difference was -0.33%. For the same compound, the activity change, negative = inhibition under setting [1] came out at -0.906%.

For the compound `CN1C(=O)c2cc(NC(=O)c3cnccn3)ccc2OC[C@@H]2O[C@H](CC(=O)NC3CCC3)CC[C@@H]21`, the activity change, negative = inhibition is 3.24% (inactive) and the Gaussia minus Italica difference was 3.07%. The activity change, negative = inhibition under setting [1] was 0.171%.

Regarding `CN(C)C(=O)[C@@H]1[C@@H](CO)[C@@H]2Cn3c(cccc3=O)[C@H]1N2CC1CCCCC1`, the activity change, negative = inhibition was -1.56% (inactive) and the Gaussia minus Italica difference worked out at 3%. Under setting [1], the activity change, negative = inhibition is -4.57%.

Take `O=C(CC(F)(F)F)N1C[C@H]2[C@@H](c3ccccc31)[C@H](CO)N2C(=O)Cc1cccnc1`: the activity change, negative = inhibition is 2.67% (inactive) and the Gaussia minus Italica difference came out at 2.22%. Moreover, under setting [1], the activity change, negative = inhibition is 0.448%.
